# Source: the supplement of paper PMC3334620
# In all, about 33,000 sequences were measured (“E-score (-0.5 to 0.5)”: median about -0.011, highest 2% from about 0.28 on). The entries come from a sample that favours the highest values as a whole.
# Biological target: T1, Gcr1 (UniProt P07261)
# T1 sequence: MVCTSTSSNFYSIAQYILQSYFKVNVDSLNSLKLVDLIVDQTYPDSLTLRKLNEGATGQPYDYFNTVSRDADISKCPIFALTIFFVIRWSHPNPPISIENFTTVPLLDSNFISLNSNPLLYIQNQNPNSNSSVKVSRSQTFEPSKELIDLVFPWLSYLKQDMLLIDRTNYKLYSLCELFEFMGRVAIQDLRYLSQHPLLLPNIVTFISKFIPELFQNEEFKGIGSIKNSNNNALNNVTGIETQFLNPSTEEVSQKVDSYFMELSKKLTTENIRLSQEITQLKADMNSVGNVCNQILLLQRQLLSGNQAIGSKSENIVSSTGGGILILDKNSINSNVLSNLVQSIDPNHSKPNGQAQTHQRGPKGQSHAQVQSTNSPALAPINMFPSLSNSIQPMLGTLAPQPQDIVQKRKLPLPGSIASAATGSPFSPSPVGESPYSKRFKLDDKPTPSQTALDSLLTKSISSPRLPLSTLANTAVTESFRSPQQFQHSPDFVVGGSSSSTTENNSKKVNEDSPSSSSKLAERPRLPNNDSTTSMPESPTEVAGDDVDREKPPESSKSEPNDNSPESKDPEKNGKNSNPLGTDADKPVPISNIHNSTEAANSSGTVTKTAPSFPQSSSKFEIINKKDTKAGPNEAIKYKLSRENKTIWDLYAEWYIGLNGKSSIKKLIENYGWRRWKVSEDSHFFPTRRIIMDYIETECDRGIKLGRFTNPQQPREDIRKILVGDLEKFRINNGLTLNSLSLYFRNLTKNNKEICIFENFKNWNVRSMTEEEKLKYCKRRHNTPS
# Test: PBM E-score (8-mer binding enrichment) (E-score (-0.5 to 0.5)); higher = stronger / more preferred TF binding
# Settings: protein concentration: 100 nM; construct: GST-full length
# Procedure, shortened: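 Universal all-10-mer Agilent arrays, double-stranded by primer extension on fresh or once-stripped slides, were probed with about 100-200 nM GST-tagged yeast transcription factors made by PURExpress. Fluorescent anti-GST detected bound protein, and masliner normalised the scans. E-scores from the Universal PBM Analysis Suite were given to each ungapped eight-base word pooled with its reverse complement.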
row,Sequence,PBM E-score
1,AAAGCCCA,-0.0697
2,CGTGGTGA,-0.09
3,ATCCACTA,0.369
4,CCCCCGGC,-0.0149
5,CGGCAGCA,-0.0108
6,CCTACTAC,-0.0926
7,ACATCCGA,-0.104
8,CCATGCCG,-0.2
9,GAGCATCA,-0.0695
10,ATGGCTTC,0.3
11,ACATTACA,0.178
12,AATTTGTC,-0.00767
13,ACTGTCTC,-0.0499
14,GCATCCAA,0.366
15,ATTAAGGG,0.0551
16,GCTGGTAA,0.122
17,ATATTCCG,0.131
18,AATAATGA,0.0865
19,GGGCACAC,-0.0584
20,CTGGGGTA,-0.0593
21,AACAAGTG,0.0405
22,CTGGACGA,-0.0396
23,CGGGTCTA,0.0247
24,GAGCTGCC,0.187
25,ATATCCTC,-0.118

row,Sequence,PBM E-score
1,AAACCAAC,0.0391
2,ATGATACG,0.107
3,CACGCTGC,0.236
4,CAGCATCC,0.447
5,CCTGGGCA,-0.022
6,ATCCAAAC,-0.03
7,GAAGAGCA,-0.0362
8,AAGGCGAA,-0.0278
9,GGGCTACC,0.302
10,ACGCTGAT,-0.0742
11,ATCATAGG,0.0674
12,ACAGGACG,0.26
13,ATACTGGA,0.373
14,CGTGGTAG,-0.133
15,CGAAATAG,0.131
16,ACAAGCTA,-0.0171
17,AGATGCTC,0.0444
18,CCGACATA,0.0516
19,GCGCAGCA,-0.0801
20,GGAAGCGA,0.175
21,GCTATTGA,-0.21
22,GATACCAC,0.329
23,GACGCATA,0.141
24,ACCGGAAT,0.185
25,GGTGGTCA,-0.132

row,Sequence,PBM E-score
1,ACGGTTCC,0.0629
2,CCATTTAA,0.304
3,CACCCGGA,0.136
4,AGGAGCCC,0.294
5,CTCAGAAA,-0.133
6,CCGCATCA,0.103
7,CCCACTTA,0.0227
8,CTTTCGAA,-0.0912
9,AAAAGTGG,0.381
10,CTACTATA,0.282
11,AGCCACAA,0.15
12,GGCATCCC,0.4
13,ACTGGAAC,0.301
14,AGAAAGGA,-0.143
15,TAAGCTAA,-0.153
16,ACTCAATA,0.156
17,GCTACCAC,0.323
18,GGACGCCC,0.441
19,AAGGAAGC,0.452
20,TAATTGAA,0.228
21,ACCAGGAA,0.0492
22,AGGTTCCA,0.327
23,ATTTTACG,0.337
24,GCGGAACC,0.341
25,AAAGTAAT,0.154

row,Sequence,PBM E-score
1,TATCTCGA,-0.115
2,AGTCTACG,-0.0187
3,AGCAGCCT,0.369
4,CCGAGTCA,-0.25
5,CATTTACG,0.0351
6,GCTTACCA,-0.193
7,GCTGCCAA,0.31
8,GGGCGAGA,-0.0433
9,ACTGTAGA,-0.079
10,ACACGCAC,0.0159
11,GCGAGCGC,-0.0888
12,AGACGCCC,0.259
13,AGAAGAAG,0.437
14,GCGTCCCA,0.282
15,CATTCCTA,-0.0304
16,CGCAGCAG,0.0351
17,AAATGGCT,0.0656
18,GGGCTCGA,-0.0878
19,GAGCAATA,0.0781
20,GTACTTTA,0.107
21,AGCTCTAA,-0.108
22,AAAGCTAC,-0.0941
23,CTGGCGGC,0.265
24,AATCTGGA,0.257
25,GCCCAAAC,0.111

row,Sequence,PBM E-score
1,CGGAACCA,0.114
2,CCGTCCAA,0.13
3,ATCCCATG,-0.0862
4,GGCCCCCA,0.231
5,AAGCATCG,0.0291
6,ACACTAAG,-0.00776
7,AATACTGG,0.369
8,TGATGCCA,-0.0459
9,CTCTTCAA,0.00436
10,ATCGGATA,0.0757
11,ATTGCGGG,-0.0146
12,CGGAACCC,0.348
13,ACGCGTCA,-0.171
14,AAGGCTGA,-0.141
15,CACTGGAC,0.0576
16,AGCATCTC,0.121
17,CTGGATAC,0.135
18,CTTGGTGC,0.116
19,ATGGCGTC,0.319
20,ACTGGACG,0.303
21,ACAGAAAA,-0.076
22,AATAGGAA,0.352
23,ATCTAGAT,0.0364
24,TAGCGATA,-0.0939
25,AATAGCCG,-0.0191

row,Sequence,PBM E-score
1,GAGTTCAC,-0.0309
2,GACAGACC,-0.157
3,ACGCATCT,0.151
4,ACACGCAA,0.127
5,CCCTTCCA,-0.0993
6,CAAAGGAA,0.104
7,CAGGAAGC,0.434
8,GACGGACA,-0.264
9,TACAAAAA,0.0752
10,ATAATGGC,-0.00297
11,AAAGAGAA,0.022
12,GCCACTGA,0.237
13,AGGCGCCT,0.321
14,GAATGGCA,-0.0438
15,GCTGACTA,-0.0111
16,CTCTCGCA,0.0115
17,GGAGCCCA,0.349
18,CCATCCGA,-0.0665
19,ATTAAAAA,0.332
20,AATTACAT,0.0891
21,CAGCTCGC,-0.117
22,ATACCGGG,0.208
23,CCGGCGCG,-0.112
24,AACCTAAG,-0.0759
25,AATTTTTG,0.1

row,Sequence,PBM E-score
1,GGGGATAC,0.0984
2,AAGTGGAT,0.136
3,ACAGACAA,0.0204
4,GAAAGAGA,-0.038
5,TGCTCCCA,-0.0935
6,AATCAGAC,0.0464
7,CCGATTCA,-0.00017
8,ATTACTGA,-0.0681
9,GTTACCCA,-0.141
10,ATCCTGTA,0.28
11,AGCATAAT,-0.00272
12,AAATCGTT,-0.0365
13,AGGCGTAA,0.0474
14,CCACTAGG,0.287
15,CTGGCGTC,0.279
16,ACGCAGCG,0.244
17,AGTGGTGG,0.305
18,GCCACTTA,0.184
19,CAAGCCGA,-0.038
20,GGTTAACC,-0.194
21,GCGATCCC,0.0838
22,AGTTCCTG,0.0262
